# Hits are enriched below; roughly 2.7% of the tested compounds scored in any of these assays.
# MsrA inhibitor: inhibits bovine methionine sulfoxide reductase A | 0.75% of 360,000 active | inhibition, % at 15.5 µM | AID 651718 | purified bovine MsrA, absorbance read-out; in the data active = inhibition above about 4.5%;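 also: 0% = vehicle wells with enzyme and 100% = reference inhibitor wells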
# MsrA act: activates bovine MsrA enzyme; purified bovine MsrA, absorbance read-out; 0.3% of 360,000 active; activation, % at 10.6 µM; in the data active = activation above about 7.5%;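 also: 0% = vehicle and 100% = reference activator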
# rCAG binder: binds r(CAG) RNA repeats; 1.3% of 370,000 active; inhibition, % at 3 µM; AID 651821; r(CAG) RNA repeat, TO-PRO-1 dye displacement fluorescence;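 active = inhibition above the plate cutoff, the mean of all test compounds on that plate plus 3 SD, cut at about 35% in these data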;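 also: 0% = DMSO alone and 100% = 100 µM mitoxantrone as full dye displacement; higher means more dye released from RNA so lower well fluorescence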
# NadD block: blocks S. aureus nicotinate mononucleotide adenylyltransferase; AID 602399; purified NadD enzyme, colorimetric absorbance read-out; 0.78% of 360,000 active; inhibition, % at 20 µM; in the data active = inhibition above about 26%
# rCAG bind conf: r(CAG) RNA repeat binding, confirmation; shares compounds with rCAG binder; TO-PRO-1 dye displacement fluorescence; inhibition, % at 3 µM; 70% of 4,300 active; AID 652065;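 active = inhibition above a per-plate cutoff, the mean inhibition of sample wells plus 3 SD, cut at about 35% in these data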;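 also: loss of TO-PRO-1 fluorescence as compound displaces dye from 1x1 AA loop RNA; 0% = DMSO only wells and 100% = 100 µM mitoxantrone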
# DNA CAG counter: DNA CAG dye complex inhibition counter-screen; shares compounds with rCAG binder; d(CAG) DNA oligo TO-PRO-1 dye displacement, fluorescence; inhibition, % at 3 µM; 94% of 4,300 active; AID 652068;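 active = inhibition above its plate's cutoff, the mean test-well inhibition plus 3 SD, cut at about 4.8% in these data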;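 also: 0% = DNA dye mix with DMSO and 100% = 100 µM mitoxantrone; hits displace the dye from DNA and so lower well fluorescence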
# Numbers without * were called inactive; nt = no result shown.
SMILES,MsrA inhibitor,MsrA act,rCAG binder,NadD block,rCAG bind conf,DNA CAG counter
Cc1ccc(C2=CC(=O)C[C@H](c3ccc4c(c3)OCO4)C2)cc1,-0.9,-5.0,-1.4,-2.5,nt,nt
COc1cc(OC)c(NC(=O)Nc2ccc(OC)c(OC)c2)cc1Cl,0.0,-6.3,-2.9,-2.5,nt,nt
CC(C)(C)C1CCc2c(sc3nc(SCC(=O)O)nc(N)c23)C1 (stereo unspecified),0.3,-5.2,35.8*,5.0,41.9*,10.1*
Cc1oc2cc(O)ccc2c(=O)c1N1C(=O)c2ccccc2C1=O,3.2,-5.3,4.1,-8.8,nt,nt
CCn1nc(C(=O)Nc2ccc(S(=O)(=O)Nc3ncccn3)cc2)c2ccccc2c1=O,-0.7,-0.2,3.8,0.9,nt,nt
COc1ccc(NC(=S)N(Cc2ccc(Cl)cc2)Cc2ccc(C(=O)O)cc2)cc1Cl,-0.1,-2.7,59.5*,9.9,60.4*,21.4*
O=C(Nc1ccc(Cl)c(S(=O)(=O)Nc2ccccc2Cl)c1)c1cccs1,-0.1,1.2,48.0*,-3.5,28.9,10.5*
COc1cc2cc(CCCOC(=O)CCC(=O)O)oc(=O)c2cc1OC,1.0,-7.9,-0.5,1.5,nt,nt
CCOC(=O)N1CCN(S(=O)(=O)c2ccc(C(=O)Nc3nc4c(s3)CC(C)CC4)cc2)CC1 (stereo unspecified),1.2,0.3,-0.4,1.5,nt,nt
COc1ccc(/C=C2/SC(=S)N(Cc3ccccc3)C2=O)cc1O,1.0,-1.9,44.0*,-6.3,26.4,13.8*
CCOC(=O)[C@H]1[C@H]2COc3ccc(C)cc3[C@@H]2N2C(=O)CN(Cc3ccco3)C(=O)[C@@]12C,1.0,-2.2,0.0,-3.0,nt,nt
CC(C)c1ccc(NC(=O)Cc2c(C(=O)O)n(C)c3ccccc23)cc1,-0.6,-1.3,50.6*,-0.8,30.9,5.8*
Cc1cccc2sc(NNC(=O)c3ccc(S(=O)(=O)N4CCCC(C)C4)cc3)nc12 (stereo unspecified),-0.9,-0.9,53.2*,23.4,45.4*,19.3*
CCCCSc1nc(O)cc(=O)n1CC,-0.9,1.0,4.7,-0.2,nt,nt
CCOC(=O)C1=C(C)N=c2s/c(=C/c3cccc(OCC(=O)O)c3)c(=O)n2C1c1ccc(F)cc1 (stereo unspecified),1.6,nt,71.5*,nt,75.6*,38.0*
CCOc1ccc(-n2ccn(CC(=O)NCCc3ccccc3)c(=O)c2=O)cc1,-0.3,-1.6,-2.2,-2.6,nt,nt
CSc1nsc2nc(=O)c(/C=C3\C(C)=Nc4ccccc43)c(N)n12,0.9,-3.4,41.9*,2.3,24.9,4.7*
COc1ccccc1NS(=O)(=O)c1cccc(C(=O)NN)c1,1.2,-9.8,10.6,-1.4,nt,nt
CCC[C@@H](/C=C/C(=O)OC(C)(C)C)Sc1ccccc1OC,nt,nt,1.9,nt,nt,nt
Cc1cccc(NC(=O)CN2C(=O)N/C(=C/c3ccc(C)o3)C2=O)c1,0.7,-8.9,31.9,2.0,nt,nt
CCCCN(C(=O)c1cnccn1)c1c(N)n(CCC)c(=O)[nH]c1=O,0.9,-1.9,1.3,10.2,nt,nt
COc1ccc(OC)c(/C=C2\SC(=S)N(NS(=O)(=O)c3ccc(C)cc3)C2=O)c1,2.9,-5.3,84.4*,15.5,87.4*,51.8*
CCOC(=O)[C@@]12CCC3=C1N(CCC3)C(=O)[C@H](CC(=O)N1CCSCC1)C2,nt,nt,2.0,nt,nt,nt
Cc1cccc(S(=O)(=O)NC(=O)C2(C)CCN2C(=O)C2(c3ccc(Cl)cc3)CCC2)c1 (stereo unspecified),-0.4,-3.9,42.0*,-1.3,41.8*,10.6*
N#C/C(=C\c1c[nH]c2ccccc12)C(=O)NC1CC1,1.2,-4.4,53.8*,-2.4,1.2,1.0
SMILES,MsrA inhibitor,MsrA act,rCAG binder,NadD block,rCAG bind conf,DNA CAG counter
COc1cc(NC(=O)Nc2ccc(Cl)c(Cl)c2)c(C(=O)O)cc1OC,0.5,-2.4,70.3*,-4.6,53.5*,15.3*
COCCNC(=O)C1Nc2ccc(OC(F)(F)F)cc2C2C=CCC12 (stereo unspecified),-0.2,-1.3,29.4,-4.1,nt,nt
O=C(Cc1ccc(Cl)cc1)Nc1cccc(C(=O)Nc2ccccc2C(=O)O)c1,0.1,-0.3,74.3*,-2.7,64.0*,24.3*
O=[N+]([O-])c1ccc(-c2nc(Nc3ccc(O)cc3)c3ccccc3n2)cc1,2.2,-3.0,36.6*,7.7,21.4,10.3*
C/C(=N\Nc1nc2ccccc2s1)c1ccc(Br)s1,0.4,-3.4,35.4*,-0.8,16.8,8.7*
O=C(Cn1nnc(-c2cc(C(F)(F)F)cc(C(F)(F)F)c2)n1)NNC(=S)Nc1ccc(Cl)cc1,-0.2,-0.9,66.0*,9.5,52.9*,20.9*
O=C(O)Cn1cc(/C=N/Nc2ccc([N+](=O)[O-])cn2)c2ccccc21,2.4,-10.7,37.4*,-1.1,27.4,7.5*
COc1ccccc1C(=O)C1CCCN(C(=O)c2cccc(-n3cccn3)c2)C1 (stereo unspecified),-1.3,-3.4,-8.5,-10.6,nt,nt
Cc1cc(/C=C(/C#N)c2nc3ccccc3[nH]2)c(C)n1-c1ccccc1C(=O)O,1.6,-1.7,26.5,7.1,nt,nt
CCCCn1c(O)c(/C=C/C=C/C=Nc2ccccc2)sc1=S,0.5,-2.0,40.0*,29.0,32.5,18.0*
O=C1CS(=O)(=O)N(Cc2ccc(F)cc2)c2ccccc21,0.2,-0.8,41.3*,-5.0,7.1,4.5*
COc1ccccc1C1C2=C(N=c3s/c(=C/c4cccc(OCC(=O)O)c4)c(=O)n31)c1ccccc1CC2 (stereo unspecified),3.1,-9.5,59.3*,26.3,77.8*,43.1*
Cc1ccc(S(=O)(=O)Oc2ccc(/C=C3\C(=N)N4N=C(S(C)(=O)=O)SC4=NC3=O)cc2)cc1,0.4,-2.3,63.1*,34.1*,88.2*,66.3*
Cc1ccc(S(=O)(=O)NC2(C(F)(F)F)NC(=O)N(c3ccccc3F)C2=O)cc1 (stereo unspecified),-0.4,-2.7,4.1,-4.8,nt,nt
COc1c(/C=N/Nc2ccc([N+](=O)[O-])cc2[N+](=O)[O-])c(C)nn1-c1ccccc1,0.1,-4.0,-1.3,14.8,nt,nt
Cc1ccc(S(=O)(=O)N(C)CC(=O)NCCCn2nc(C)cc2C)cc1,-0.2,-3.0,0.0,-3.5,nt,nt
O=C(O)c1cccc2c(-c3ccccc3)c(-c3ccccc3)[nH]c12,0.7,-11.1,77.4*,3.6,66.1*,22.9*
COc1cccc(-c2nc(Cl)nc3cc(Cl)ccc23)c1,-0.5,-1.7,2.2,-8.0,nt,nt
O=C(NC(c1ccc(Cl)cc1)c1cnccn1)C1CCN(Cc2cccc(C(F)(F)F)c2)CC1 (stereo unspecified),-0.1,-0.8,-1.1,-1.0,nt,nt
CC1(C(=O)NS(=O)(=O)c2ccccc2Cl)CCN1C(=O)Cc1cccs1 (stereo unspecified),0.7,-0.4,4.8,2.4,nt,nt

# High-throughput results deposited in PubChem BioAssay by several laboratories.
